PubChem BioAssay AID1159580 (chemical genetic matrix, 2015)
Among all 5,500 compounds or so, about 2,000 (36%) were called active. Inconclusive results (about 18%) are left out. No stated cut-off is given here; in the data, active means normalized growth mostly below about 0.91 (no sharp cut-off); inconclusive means no clear call, values can overlap the other calls; inactive means mostly above about 0.92. The list shows a part of the results.

Assay: chemical genetic growth profiling, strain panel (AID 1159580);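 further: tested at 20 µM; growth read once vehicle control cultures reached saturation at 30 °C; 1 = growth at the plate median or of vehicle wells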
Conditions: growth OD

Measured: normalized growth

CNc1ccc(C(=O)CC(O)CCC(C)C2OC(=O)CC(O)CC(=O)CC(O)CC(O)CC(O)CC(O)CC3(O)CC(O)C(C(=O)OC)C(CC(OC4OC(C)C(O)C(N)C4O)/C=C/C=C/C=C/C=C/C=C/C=C/C=C/C2C)O3)cc1 (stereo unspecified)
inactive: S. cerevisiae deletion strains, locus YOL012C, strain htz1 0.225
active: S. cerevisiae deletion strains, locus YAL013W, strain DEP1, stronger effect = lower value 0.0566 | S. cerevisiae deletion strains, locus YBR021W, strain FUR4, stronger effect = lower value 0.0931 | S. cerevisiae deletion strains, locus YBR229C, strain ROT2, stronger effect = lower value 0.0524 | S. cerevisiae deletion strains, locus YCL029C, strain bik1, stronger effect = lower value 0.0837 | S. cerevisiae deletion strains, locus YDL035C, strain GPR1, stronger effect = lower value 0.0535 | S. cerevisiae deletion strains, locus YDL074C, strain BRE1, stronger effect = lower value 0.0938 | S. cerevisiae deletion strains, locus YDL101C, strain DUN1, stronger effect = lower value 0.0651 | S. cerevisiae deletion strains, locus YDL134C, strain PPH21, stronger effect = lower value 0.0946 | S. cerevisiae deletion strains, locus YDL185W, strain tfp1, stronger effect = lower value 0.056 | S. cerevisiae deletion strains, locus YDL192W, strain arf1, stronger effect = lower value 0.0619 | S. cerevisiae deletion strains, locus YDR101C, strain arx1, stronger effect = lower value 0.0612 | S. cerevisiae deletion strains, locus YDR150W, strain NUM1, stronger effect = lower value 0.0603 | S. cerevisiae deletion strains, locus YDR162C, strain NBP2, stronger effect = lower value 0.0526 | S. cerevisiae deletion strains, locus YDR318W, strain mcm21, stronger effect = lower value 0.0791 | S. cerevisiae deletion strains, locus YDR388W, stronger effect = lower value 0.0583 | S. cerevisiae deletion strains, locus YDR502C, strain sam2, stronger effect = lower value 0.0726 | S. cerevisiae deletion strains, locus YEL061C, strain CIN8, stronger effect = lower value 0.133 | S. cerevisiae deletion strains, locus YER110C, stronger effect = lower value 0.11 | S. cerevisiae deletion strains, locus YER155C, strain BEM2, stronger effect = lower value 0.0648 | S. cerevisiae deletion strains, locus YER167W, strain BCK2, stronger effect = lower value 0.0539 | S. cerevisiae deletion strains, locus YGL078C, strain dbp3, stronger effect = lower value 0.0564 | S. cerevisiae deletion strains, locus YGL086W, strain mad1, stronger effect = lower value 0.0591 | S. cerevisiae deletion strains, locus YGL248W, strain PDE1, stronger effect = lower value 0.11 | S. cerevisiae deletion strains, locus YGR078C, strain PAC10, stronger effect = lower value 0.0538 | S. cerevisiae deletion strains, locus YGR135W, strain pre9, stronger effect = lower value 0.0705 | S. cerevisiae deletion strains, locus YGR229C, strain SMI1, stronger effect = lower value 0.0606 | S. cerevisiae deletion strains, locus YGR252W, strain gcn5, stronger effect = lower value 0.194 | S. cerevisiae deletion strains, locus YHR030C, strain SLT2, stronger effect = lower value 0.0491 | S. cerevisiae deletion strains, locus YHR079C, strain IRE1 (second series), stronger effect = lower value 0.0787 | S. cerevisiae deletion strains, locus YHR094C, strain hxt1, stronger effect = lower value 0.119 | S. cerevisiae deletion strains, locus YHR129C, strain ARP1, stronger effect = lower value 0.0557 | S. cerevisiae deletion strains, locus YHR200W, strain rpn10, stronger effect = lower value 0.0615 | S. cerevisiae deletion strains, locus YIL066C, strain RNR3, stronger effect = lower value 0.12 | S. cerevisiae deletion strains, locus YIL073C, strain SPO22, stronger effect = lower value 0.63 | S. cerevisiae deletion strains, locus YIL125W, strain kgd1, stronger effect = lower value 0.0582 | S. cerevisiae deletion strains, locus YIR030C, strain dcg1, stronger effect = lower value 0.0683 | S. cerevisiae deletion strains, locus YJL095W, strain BCK1, stronger effect = lower value 0.0555 | S. cerevisiae deletion strains, locus YJL134W, strain LCB3, stronger effect = lower value 0.0513 | S. cerevisiae deletion strains, locus YJL168C, strain set2, stronger effect = lower value 0.119 | S. cerevisiae deletion strains, locus YJL187C, strain SWE1 (second series), stronger effect = lower value 0.0564 | S. cerevisiae deletion strains, locus YJR043C, strain POL32, stronger effect = lower value 0.0719 | S. cerevisiae deletion strains, locus YJR075W, strain HOC1, stronger effect = lower value 0.0687 | S. cerevisiae deletion strains, locus YKL009W, strain mrt4, stronger effect = lower value 0.0698 | S. cerevisiae deletion strains, locus YKL068W, stronger effect = lower value 0.0536 | S. cerevisiae deletion strains, locus YKL085W, strain MDH1 (second series), stronger effect = lower value 0.0497 | S. cerevisiae deletion strains, locus YKL085W, strain MDH1, stronger effect = lower value 0.0497 | S. cerevisiae deletion strains, locus YKL190W, strain CNB1, stronger effect = lower value 0.0588 | S. cerevisiae deletion strains, locus YKR001C, strain vps1, stronger effect = lower value 0.0648 | S. cerevisiae deletion strains, locus YLR039C, strain RIC1, stronger effect = lower value 0.0872 | S. cerevisiae deletion strains, locus YLR058C, strain SHM2, stronger effect = lower value 0.0574 | S. cerevisiae deletion strains, locus YLR102C, strain apc9, stronger effect = lower value 0.0963 | S. cerevisiae deletion strains, locus YLR262C, strain YPT6, stronger effect = lower value 0.0942 | S. cerevisiae deletion strains, locus YLR268W, strain sec22, stronger effect = lower value 0.0696 | S. cerevisiae deletion strains, locus YLR330W, strain CHS5, stronger effect = lower value 0.0514 | S. cerevisiae deletion strains, locus YLR342W, strain FKS1 (second series), stronger effect = lower value 0.0823 | S. cerevisiae deletion strains, locus YLR371W, strain rom2, stronger effect = lower value 0.0741 | S. cerevisiae deletion strains, locus YLR418C, strain cdc73, stronger effect = lower value 0.0943 | S. cerevisiae deletion strains, locus YML016C, strain PPZ1, stronger effect = lower value 0.136 | S. cerevisiae deletion strains, locus YML032C, strain rad52, stronger effect = lower value 0.0764 | S. cerevisiae deletion strains, locus YML124C, strain tub3, stronger effect = lower value 0.0593 | S. cerevisiae deletion strains, locus YMR078C, strain ctf18, stronger effect = lower value 0.0766 | S. cerevisiae deletion strains, locus YMR223W, strain ubp8, stronger effect = lower value 0.0693 | S. cerevisiae deletion strains, locus YMR263W, strain SAP30, stronger effect = lower value 0.0638 | S. cerevisiae deletion strains, locus YMR307W, strain GAS1, stronger effect = lower value 0.109 | S. cerevisiae deletion strains, locus YNL067W, strain RPL9B, stronger effect = lower value 0.0557 | S. cerevisiae deletion strains, locus YNL128W, strain TEP1, stronger effect = lower value 0.0601 | S. cerevisiae deletion strains, locus YNL153C, strain GIM3, stronger effect = lower value 0.0467 | S. cerevisiae deletion strains, locus YNL233W, strain BNI4, stronger effect = lower value 0.0536 | S. cerevisiae deletion strains, locus YNL250W, strain rad50, stronger effect = lower value 0.0761 | S. cerevisiae deletion strains, locus YNL271C, strain bni1, stronger effect = lower value 0.0615 | S. cerevisiae deletion strains, locus YNL298W, strain CLA4, stronger effect = lower value 0.0597 | S. cerevisiae deletion strains, locus YNL307C, strain MCK1, stronger effect = lower value 0.0706 | S. cerevisiae deletion strains, locus YNL322C, strain KRE1, stronger effect = lower value 0.0507 | S. cerevisiae deletion strains, locus YNR052C, strain pop2, stronger effect = lower value 0.0636 | S. cerevisiae deletion strains, locus YOL006C, strain TOP1, stronger effect = lower value 0.132 | S. cerevisiae deletion strains, locus YOL147C, strain pex11, stronger effect = lower value 0.0576 | S. cerevisiae deletion strains, locus YOR061W, strain CKA2, stronger effect = lower value 0.0583 | S. cerevisiae deletion strains, locus YOR069W, strain VPS5, stronger effect = lower value 0.0477 | S. cerevisiae deletion strains, locus YOR136W, strain idh2, stronger effect = lower value 0.074 | S. cerevisiae deletion strains, locus YOR144C, strain elg1, stronger effect = lower value 0.0585 | S. cerevisiae deletion strains, locus YOR184W, strain ser1, stronger effect = lower value 0.075 | S. cerevisiae deletion strains, locus YOR316C, strain cot1, stronger effect = lower value 0.1 | S. cerevisiae deletion strains, locus YPL055C, strain LGE1, stronger effect = lower value 0.0726 | S. cerevisiae deletion strains, locus YPL241C, strain CIN2, stronger effect = lower value 0.0521 | S. cerevisiae deletion strains, locus YPR119W, strain clb2, stronger effect = lower value 0.0662 | S. cerevisiae deletion strains, locus YPR141C, strain kar3, stronger effect = lower value 0.0657 | S. cerevisiae deletion strains, locus YPR163C, strain tif3, stronger effect = lower value 0.0749 | S. cerevisiae deletion strains, locus YPR167C, strain met16, stronger effect = lower value 0.0645 | S. cerevisiae deletion strains, strain wtn01, stronger effect = lower value 0.061 | S. cerevisiae strains, strain wild type, stronger effect = lower value 0.0494
